# An excerpt weighted towards active compounds, which were near 3.3% of everything screened.
# 14-3-3 Bad inh: disrupts binding of bovine 14-3-3 zeta to phospho-Bad peptide | P63103 | TR-FRET 14-3-3zeta/Dy647-pBad peptide displacement, 1 h | AID 781 | inhibition, % at 21.7 µM | actives 0.71% (n = 220,000);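 active = inhibition above about 70%, limit read from the data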;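 also: 0% = full 14-3-3 plus peptide FRET controls and 100% = background without 14-3-3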
# p47phox inh: blocks human p47phox regulatory protein of NADPH oxidases; P14598; p47phox/p22phox peptide binding, fluorescence polarization, 2 h; inhibition, % at 24.7 µM; actives 0.53% (n = 220,000); AID 1274;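 also: 0% = p47phox with labelled peptide and 100% = labelled peptide alone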
# Mcl1-Noxa inh: disrupts binding of human Mcl-1 to Noxa peptide; Q07820; TR-FRET Mcl-1/Noxa peptide binding, 2 h; inhibition, % at 21.7 µM; actives 1.5% (n = 220,000); AID 1022;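 active = compounds that cut the protein-peptide binding signal by more than 50% relative to plate controls in a single-dose test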;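 also: His-tagged Mcl-1 with rhodamine Noxa BH3 peptide and terbium anti-His antibody; 0% = Mcl-1 plus Noxa peptide wells and 100% = peptide-only wells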
# Bim-Mcl-1: disrupts Bim peptide binding to human Mcl-1. actives 0.1% (n = 190,000). Q07820. inhibition, % at 10 µM. Bead-based flow cytometry, Bim peptide-Mcl-1 binding; in the data active = inhibition above about 40%;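 also: 0% = no compound tracer wells and 100% = peptide blocker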
# Mcl1 Bid PPI: disrupts binding of human Mcl-1 to Bid peptide. Q07820. TR-FRET Mcl-1/Bid-Dy647 peptide binding, 1536-well. inhibition, % at 21.7 µM. actives 0.97% (n = 220,000);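 active = compounds that cut the binding signal by more than half at the single screening dose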;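 also: His-tagged Mcl-1 with europium anti-His antibody binding Bid BH3 peptide; 0% = Mcl-1 plus peptide wells and 100% = peptide-only wells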
# eIF4E-4G inh: eIF4E/eIF4G interaction inhibition in translation initiation. P63073+Q04637. TR-FRET eIF4E-eIF4GI(517-606) binding, 2 h. inhibition, % at 21.7 µM. actives 0.37% (n = 220,000);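 also: 0% = full FRET control wells and 100% = background wells lacking eIF4GI fragment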
# Numbers without * were called inactive; / = no result shown; [ ] = dose if it differs, or a comment.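 The calls were made as follows, unless noted: active = inhibition above about 30% (limit read from the data); inactive = the rest.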
SMILES,14-3-3 Bad inh,p47phox inh,Mcl1-Noxa inh,Bim-Mcl-1,Mcl1 Bid PPI,eIF4E-4G inh
CN(C)c1ccc(/C=C2\SC(=O)N(CCc3nnc(N)s3)C2=O)cc1,24,-137,67*,/,-109,8
O=C(/C=C/c1ccccc1)NC(=S)Nc1ncccn1,19,1,68*,/,-76,19
c1ccc2c(c1)ccc1ncccc12,-7,-6,15,-2,-12,0
CCOc1cc(/C=N/NC(=O)C(N)=O)cc(Br)c1O,15,-8,48,2,-46,-7
COCCCNC(=O)CSc1ccsc1[N+](=O)[O-],-4,-10,28,0,-32,0
N#Cc1cc2c(nc1SCc1ccc(Cl)nc1)CCCCC2,2,-13,-13,/,0,1
COc1ccc(C)c2sc(=NC(=O)c3ccc(C(C)=O)cc3)n(C)c12,7,-1,-3,/,12,7
COc1ccc(Cl)cc1C(=O)Nc1ccccc1N1CCN(C)CC1,1,-5,56*,0,-8,0
Cc1cccc(N(Cc2cc3ccccc3[nH]c2=O)S(C)(=O)=O)c1,-1,-17,16,0,-15,-2
Cc1ccc(/C=C2\C(=O)Nc3ccccc32)o1,2,-7,62*,0,-43,1
O=C(CSc1ccsc1[N+](=O)[O-])N1CCN(c2ccc(Cl)cc2)CC1,10,-8,95*,-4,-1,17
CC(=O)Nc1ccc(N=Cc2ccc[nH]2)cc1,7,-7,7,-4,-34,-5
COc1ccc(C2CC(c3cccs3)=NN2C(=O)COC(=O)C2CCCCC2)cc1OC (centres undefined),10,-15,22,-2,-9,2
CC(=O)NC1C(=O)N=C(SC(C)C(=O)Nc2cccc(Cl)c2)NC1=O (centres undefined),87*,2,19,0,-26,-4
CN1CCN(c2ccc(S(=O)(=O)N3CCCCC3)cc2NC(=O)c2ccc(C#N)cc2)CC1,5,-8,9,-31,-39,21
Cn1ncc(Cl)c1C(=O)N1CCOCC1,-7,-4,-10,4,-28,-4
CC1CCCN(c2nc(N(C)c3ccccc3)nc(N)c2[N+](=O)[O-])C1 (centres undefined),0,-10,5,/,-1,0
O=c1[nH]ncc(N2CCCC2)c1Cl,-7,8,-11,2,-19,81*
Cc1cc(-c2ccco2)n2c(nc3ccccc32)c1C#N,-12,-16,-9,0,96*,-1
CC(=O)c1c(C)nc(-c2ccc(Cl)cc2)nc1N=CN(C)C,84*,-17,20,-1,3,60*
O=C(NNC(=O)C1CCN(S(=O)(=O)c2ccc(Cl)cc2)CC1)c1ccccc1,-3,1,8,-6,-21,-4
Cc1ccc(S(=O)(=O)NC(=O)Nc2ccc(OC(F)F)cc2)cc1,1,-8,-7,/,-28,-2
CCC(=O)NC(=S)Nc1ccc(NC(=O)c2cc3ccccc3o2)c(OC)c1,52,2,31,-2,63*,10
O=[N+]([O-])c1ccc(N/N=C/c2c[nH]c3ccccc23)cc1,-13,-88,/,0,-53,4
COc1ccc(CNC(=O)c2ccc(-c3ccccc3)cc2)cc1OC,1,-1,-3,-6,-17,1
SMILES,14-3-3 Bad inh,p47phox inh,Mcl1-Noxa inh,Bim-Mcl-1,Mcl1 Bid PPI,eIF4E-4G inh
COC(=O)c1[nH]c2ccc(Br)cc2c1NC(=O)CN1CCCCC1CCO (centres undefined),91*,-12,-2,-3,-49,-20
CC(=O)Nc1ccc(S(=O)(=O)NCCc2ccc(S(N)(=O)=O)cc2)cc1,-1,-2,-14,0,-10,0
Cc1ccc(-n2[nH]c(C)c(/C=N/Nc3ccc([N+](=O)[O-])cc3[N+](=O)[O-])c2=O)cc1C,-8,3,54*,39,38,18
O=[N+]([O-])c1ccc(NC(=S)NCCc2ccc(F)cc2)cc1,-12,-22,52*,-16,6,5
C/C=C(/C)C(=O)Nc1cccc(C2=NOC3(C2)C[C@H](C(N)=O)N(C(=O)c2ccccc2)C3)c1 (some centres undefined),-1,3,26,/,-27,0
Cc1ccc(COc2cccc3c2CCN(Cc2ccc(F)cc2)C3=O)cc1,4,-18,12,-3,54*,5
O=C(NCc1ccco1)c1ccc(N2CCCC2=O)cc1,0,-18,12,11,-21,-9
Brc1ccc2c(c1)C(c1cccs1)=NNC(c1cccnc1)=N2,-2,-9,22,0,10,3
Cc1ccccc1NCC(=O)N=Nc1c(O)[nH]c2ccc([N+](=O)[O-])cc12,-16,4,53*,/,-30,1
Cc1nc2ccccc2c2oc(C(=O)NCc3ccc4c(c3)OCO4)cc12,-3,121*,-3,4,1,4
CCCN(C(=O)COc1ccc(Cl)cc1Cl)c1c(N)n(Cc2ccccc2)c(=O)[nH]c1=O,-2,4,13,0,-31,-1
Cc1cc(NC(=O)CSc2ccccc2)no1,2,-8,-2,-2,-21,66*
O=C(CNC(=O)c1ccccc1F)Nc1ccccc1C(F)(F)F,-17,-1,16,0,-28,2
CCN(CC)c1ccc(C=C2C(=O)OC3(CCCCC3)OC2=O)cc1,-14,-75,5,0,-27,-3
O=C(CCN1C(=O)S/C(=C\c2ccccc2)C1=O)Nc1ccc(S(=O)(=O)Nc2nccs2)cc1,-5,-100,82*,-1,-84,-17
O=C(O)CCCCC1CCSS1 (centres undefined),99*,-59,74*,-2,97*,72*
CCCOc1ccc(-c2c(C(=O)N/N=C/c3ccc(OC)cc3)nnn2-c2nonc2N)cc1,5,-8,12,55*,-27,17
CCSc1nc2nn(-c3ccccc3)c(=O)c-2c2n1CCCCC2,4,-16,10,1,-29,-5
COc1ccc(OC)c(S(=O)(=O)Nc2ccc(Oc3ccccc3)cc2)c1,-3,-5,5,-6,11,0
O=C(Nc1cccnc1)c1cc2c(ccc3ccccc32)o1,77*,-13,36,0,26,76*
O=C(Nc1ccc(Cl)c([N+](=O)[O-])c1)c1cnccn1,-6,0,64*,-3,-70,5
C=C(C)C(=O)Nc1cccc(C2=NOC3(C2)C[C@H](C(N)=O)N(C(=O)c2ccccc2C(=O)c2ccccc2)C3)c1 (some centres undefined),33,3,71*,/,-102,8
CC1=CC(c2ccc(Cl)cc2)n2nc(NC(=O)CCC(=O)O)nc2N1 (centres undefined),0,-16,8,/,-99,-2
CCOc1cc(Br)c(Br)c(C=Nc2ccc(NC(C)=O)cc2)c1O,44,-193,51*,4,6,4
COc1ccccc1CN1CN(S(=O)(=O)c2ccccc2)c2nc3ccccc3nc21,5,-27,-3,/,3,5
CCc1[nH]c(=O)c(C#N)c2c1CCCC2,/,33*,9,0,-11,/

# Screening results deposited in PubChem by several laboratories.
